# Reference: PubChem BioAssay
# Values without a mark were called inactive. Where a call stands in place of a potency, no number is given. For some of these results: Potency and affinity values are given separately. Calls of active or inactive are those of the source. Unless noted, no rule for the calls is given here.
# Columns and labels:
# [1] = antimalarial activity against Dd2 strain (AID 2302;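 active = growth inhibition above 50% at the single 2 µM test dose, taken to imply half-maximal potency below 2 µM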); conditions: P. falciparum Dd2 in RBCs, LDH growth readout, 72 h; at 2 µM; stronger effect = higher value
# [2] = HepG2 cytotoxicity, primary screen, cytotoxicity control for P. falciparum antimalarial project, cell-based, ATP luminescence (AID 2303;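 active = inhibition above 50%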); conditions: HepG2 viability, 24-48 h, at 10 µM, stronger effect = higher value
# [3] = target: L-lactate dehydrogenase (Plasmodium falciparum (isolate CDC / Honduras)) (UniProt Q27743); assay: PfLDH activity inhibition – cell lysate, 3D7 strain, counter-screen for P. falciparum growth inhibition project (AID 2304); conditions: P. falciparum 3D7 crude extract, LDH APAD/NBT absorbance; at 2 µM; stronger effect = higher value
# [4] = inhibition of 3D7 malaria parasite growth – strain 3D7 (AID 2306); conditions: P. falciparum 3D7 erythrocytic growth, LDH absorbance, 72 h; at 2 µM; stronger effect = higher value
# [5] = target: Calcium-dependent protein kinase 1 (Plasmodium falciparum (isolate 3D7)) (UniProt P62344); assay: PfCDPK1 kinase inhibitors, biochemical, TCAMS library (AID 1159585; cut-off not given, nearly all actives have IC50 up to about 0.98 µM;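 also: inhibitors leave more ATP so luminescence rises with inhibition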); conditions: recombinant PfCDPK1, Kinase-Glo ATP depletion luminescence
# [6] = target: Plasmodium falciparum protein kinase 6 (PK6, PF3D7_1337100) (UniProt Q8IDW1); assay: PfPK6 kinase inhibitors, biochemical, TCAMS library (AID 1159586); conditions: recombinant PfPK6, Kinase-Glo ATP depletion luminescence
# [7] = target: Protein kinase 7 (PK7), Plasmodium falciparum 3D7 (PF3D7_0213400) (UniProt Q7YTF7); assay: inhibition of Plasmodium PK7 catalytic activity – biochemical, TCAMS antimalarial set, Kinase-Glo luminescence (AID 1159587); conditions: recombinant PfPK7, Kinase-Glo ATP depletion luminescence
# [8] = target: Calcium-dependent protein kinase 4 (Plasmodium falciparum (isolate 3D7)) (UniProt Q8IBS5); assay: PfCDPK4 kinase inhibitors, biochemical, TCAMS library (AID 1159588; cut-off not given, nearly all actives have IC50 up to about 0.91 µM); conditions: recombinant PfCDPK4, Kinase-Glo ATP depletion luminescence
# Calcium-dependent protein kinase 4 (Plasmodium falciparum (isolate 3D7)), sequence (Q8IBS5 whole entry, looked up): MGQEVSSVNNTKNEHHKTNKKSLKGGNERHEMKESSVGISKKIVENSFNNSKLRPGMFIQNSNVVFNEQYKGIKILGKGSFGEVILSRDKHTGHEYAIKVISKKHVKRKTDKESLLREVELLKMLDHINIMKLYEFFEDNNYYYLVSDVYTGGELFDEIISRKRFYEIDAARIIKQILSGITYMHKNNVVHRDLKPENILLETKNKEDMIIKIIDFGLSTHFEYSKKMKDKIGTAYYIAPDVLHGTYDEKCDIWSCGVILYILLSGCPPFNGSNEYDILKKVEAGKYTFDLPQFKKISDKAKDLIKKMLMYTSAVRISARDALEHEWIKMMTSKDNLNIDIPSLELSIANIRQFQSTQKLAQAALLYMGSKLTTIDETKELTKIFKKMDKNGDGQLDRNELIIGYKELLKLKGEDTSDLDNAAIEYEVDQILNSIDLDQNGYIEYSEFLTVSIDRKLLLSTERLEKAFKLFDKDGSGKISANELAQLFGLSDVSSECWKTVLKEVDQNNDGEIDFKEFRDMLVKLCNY
# Plasmodium falciparum protein kinase 6 (PK6, PF3D7_1337100), sequence (Q8IDW1 1-305): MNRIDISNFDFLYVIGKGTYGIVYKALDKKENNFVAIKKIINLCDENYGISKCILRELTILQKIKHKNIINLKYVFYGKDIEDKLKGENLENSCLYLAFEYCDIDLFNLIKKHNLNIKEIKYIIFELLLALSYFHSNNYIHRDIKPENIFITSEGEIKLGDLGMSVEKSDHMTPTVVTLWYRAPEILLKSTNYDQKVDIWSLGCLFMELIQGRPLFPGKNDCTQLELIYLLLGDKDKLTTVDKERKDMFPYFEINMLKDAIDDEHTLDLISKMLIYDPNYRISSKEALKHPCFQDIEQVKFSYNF
# L-lactate dehydrogenase (Plasmodium falciparum (isolate CDC / Honduras)), sequence (Q27743 whole entry, looked up): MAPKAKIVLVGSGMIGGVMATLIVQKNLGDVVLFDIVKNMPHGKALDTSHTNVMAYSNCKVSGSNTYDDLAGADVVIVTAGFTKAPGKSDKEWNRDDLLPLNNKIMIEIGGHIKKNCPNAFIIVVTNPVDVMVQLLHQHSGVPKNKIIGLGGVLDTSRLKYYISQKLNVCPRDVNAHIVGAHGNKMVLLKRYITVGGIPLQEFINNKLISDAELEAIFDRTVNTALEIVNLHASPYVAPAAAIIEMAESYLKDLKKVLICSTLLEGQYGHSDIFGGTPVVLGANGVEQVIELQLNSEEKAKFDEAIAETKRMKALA
# Calcium-dependent protein kinase 1 (Plasmodium falciparum (isolate 3D7)), sequence (P62344 whole entry, looked up): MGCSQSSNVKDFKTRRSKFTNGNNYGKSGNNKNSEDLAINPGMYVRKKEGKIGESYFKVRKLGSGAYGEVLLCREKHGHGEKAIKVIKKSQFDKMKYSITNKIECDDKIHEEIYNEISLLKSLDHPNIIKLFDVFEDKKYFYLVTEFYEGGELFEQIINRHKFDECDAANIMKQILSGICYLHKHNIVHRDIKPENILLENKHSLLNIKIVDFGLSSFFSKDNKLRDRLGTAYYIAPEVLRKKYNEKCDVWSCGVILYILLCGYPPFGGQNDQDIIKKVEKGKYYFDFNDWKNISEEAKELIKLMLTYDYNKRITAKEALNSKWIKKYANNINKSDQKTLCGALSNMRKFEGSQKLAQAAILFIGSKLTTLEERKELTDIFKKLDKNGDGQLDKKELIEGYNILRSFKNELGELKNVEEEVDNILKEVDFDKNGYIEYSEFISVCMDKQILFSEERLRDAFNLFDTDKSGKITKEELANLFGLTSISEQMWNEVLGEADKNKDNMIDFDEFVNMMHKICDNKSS
# Protein kinase 7 (PK7), Plasmodium falciparum 3D7 (PF3D7_0213400), sequence (Q7YTF7 1-343): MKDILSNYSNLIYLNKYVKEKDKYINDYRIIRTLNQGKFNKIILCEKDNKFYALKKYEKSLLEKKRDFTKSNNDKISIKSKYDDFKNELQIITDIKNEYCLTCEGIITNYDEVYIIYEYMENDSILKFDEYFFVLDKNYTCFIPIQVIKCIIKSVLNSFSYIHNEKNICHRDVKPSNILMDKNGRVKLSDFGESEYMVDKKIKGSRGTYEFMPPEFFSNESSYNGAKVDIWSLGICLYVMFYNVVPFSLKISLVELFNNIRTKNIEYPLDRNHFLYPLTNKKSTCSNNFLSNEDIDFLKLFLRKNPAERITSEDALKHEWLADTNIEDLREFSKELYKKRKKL
Compound,growth inhibition [1],inhibition [2],inhibition [3],growth inhibition [4],outcome [5],outcome [6],outcome [7],outcome [8]
N#Cc1cc([N+](=O)[O-])ccc1-n1nc(C(N)=O)n(Cc2cccc(F)c2)c1=S,100% (active),6%,-4%,100% (active),inactive,inactive,inactive,inactive
CCc1ccc(OCCCON2C(N)=NC(N)=NC2(C)C)cc1,95% (active),64% (active),-8%,95% (active),inactive,inactive,inactive,inactive
COc1ccc(-c2ccc(NC(=O)c3cccc(C#N)c3)cc2)cc1CN1CCN(C)CC1,59% (active),26%,8%,100% (active),inactive,inactive,inactive,inactive
CCc1ccc(CN(CCCOc2cccc(CC(=O)NCc3cnc[nH]3)c2)Cc2ccc(-n3ccnc3)cc2)cc1,28%,1%,-2%,99% (active),inactive,inactive,inactive,inactive
CC1(C)N=C(N)N=C(N)N1OCCCc1c(Cl)cccc1Cl,97% (active),71% (active),3%,95% (active),inactive,inactive,inactive,inactive
COc1ccc(C=Cc2cc(N)c3ccccc3n2)cc1Br,88% (active),55% (active),2%,101% (active),inactive,inactive,inactive,inactive
Oc1c(Cl)cc(-c2ccccc2)cc1CNC1CCCCC1,95% (active),5%,-5%,97% (active),inactive,inactive,inactive,inactive
CC(=O)Oc1c(C2CCN(CCCCNC(=O)c3ccc(NC(=O)c4ccc(Cl)cc4)cc3)CC2)ccc2c1CCCC2,80% (active),21%,2%,100% (active),inactive,inactive,inactive,inactive
c1cc(-c2cc3ccc(C4=NCCN4)cc3[nH]2)ccc1C1=NCCN1,99% (active),15%,-1%,97% (active),inactive,inactive,inactive,inactive
CN1CCC(NCc2cccc(-c3ccc(S(=O)(=O)NCCN4CCCC4)c(F)c3)c2)CC1,-4%,14%,2%,91% (active),inactive,inactive,inactive,inactive
Cc1cc(OCC(=O)Nc2ccc(-c3nc4ccccc4[nH]3)cc2)cc(C)c1Cl,0%,5%,-1%,99% (active),inactive,inactive,inactive,inactive
Cc1cccc(Oc2cccc3[nH]nc(N)c23)c1,-3%,6%,-2%,85% (active),inactive,inactive,inactive,inactive
O=C(Nc1ccc(OC2CCN(Cc3ccc(F)cc3)C2)c(Cl)c1)c1ccc(F)cc1 (stereo unspecified),94% (active),10%,-3%,96% (active),inactive,inactive,inactive,inactive
O=C(Nc1ccc(S(=O)(=O)N2CCCCCC2)cc1)c1cc(-c2ccccc2O)n[nH]1,76% (active),16%,6%,100% (active),inactive,inactive,inactive,inactive
O=C(Nc1nc(-c2cc(F)ccc2F)cs1)c1cncc(Br)c1,3%,16%,-4%,85% (active),inactive,inactive,inactive,inactive
Cc1cc2ccc(-c3cccc(CN)c3)cc2nc1N,1%,-4%,-6%,100% (active),inactive,inactive,inactive,inactive
CCOc1ccc(N(CC)S(=O)(=O)c2cc(Br)cc3c2N(C(=O)C2CC2)CC3)cc1,97% (active),-4%,-5%,99% (active),inactive,inactive,inactive,inactive
COc1ccc(CCCCN2C(=O)C(c3ccccc3)(c3ccccc3)N=C2N)cc1,95% (active),40%,-2%,97% (active),inactive,inactive,inactive,inactive
Oc1ccc(Nc2nc(NCc3ccco3)c3ccccc3n2)cc1,78% (active),7%,-3%,101% (active),inactive,inactive,inactive,inactive
COc1ccc2nc(C)cc(NN=Cc3cccc(F)c3)c2c1,100% (active),2%,1%,100% (active),inactive,inactive,inactive,inactive
Cc1ccc(CN2CCCN(Cc3cccc(NC(=O)c4cc5ccccc5s4)c3)CC2)cc1C,33%,44%,-3%,92% (active),inactive,inactive,inactive,inactive
C=CCN1C(=O)C(=Cc2cc(Br)ccc2O)SC1=Nc1ccccc1,55% (active),-4%,-4%,96% (active),inactive,inactive,inactive,inactive
CSCCCN1CCC(O)(c2ccc3oc(C(=O)Nc4ccc5sc(C)nc5c4)cc3c2)CC1,69% (active),10%,4%,101% (active),inactive,inactive,inactive,inactive
COc1ccc(Cl)cc1N1CCN(CCCNC(=O)c2ccc(-c3nc4cc(Cl)c(F)cc4[nH]3)cc2)CC1,98% (active),3%,6%,101% (active),inactive,inactive,inactive,inactive

Compound,growth inhibition [1],inhibition [2],inhibition [3],growth inhibition [4],outcome [5],outcome [6],outcome [7],outcome [8]
COc1ccccc1-c1cccc(Nc2c(Nc3ccc(Cl)cc3)c(=O)c2=O)c1,47%,20%,0%,81% (active),inactive,inactive,inactive,inactive
O=C(Cc1ccc(NC(=O)c2ccc(O)c(-c3ccc(Cl)c(Cl)c3)c2)cc1)NCCN1CCOCC1,24%,10%,4%,94% (active),inactive,inactive,inactive,inactive
O=C(Nc1cccc(CN2CCCN(Cc3ncc[nH]3)CC2)c1)c1ccc(Cl)c(Cl)c1,16%,8%,1%,100% (active),inactive,inactive,inactive,inactive
CCn1c(Sc2ccc(C#N)c([N+](=O)[O-])c2)nnc1-c1cc(OC)cc(OC)c1,82% (active),7%,-2%,93% (active),inactive,inactive,inactive,inactive
O=C(Cn1c(CCc2cccc(F)c2F)nc(=O)c2ccccc21)N(CCN1CCCCC1)Cc1ccc(-c2ccc(C(F)(F)F)cc2)cc1,89% (active),32%,4%,101% (active),inactive,inactive,inactive,inactive
c1ccc(CCNc2ccnc(Nc3ccc4n[nH]nc4c3)n2)cc1,95% (active),33%,-4%,101% (active),inactive,inactive,inactive,inactive
CCc1c(CCNCCCCCCNCCc2ccccc2)ccc(OC)c1OC,3%,33%,-2%,102% (active),inactive,inactive,inactive,inactive
CCOCn1c(-c2ccccc2)cc2c3c(N)nc(N)nc3ccc21,66% (active),62% (active),-4%,91% (active),inactive,inactive,inactive,inactive
CCCc1ccc(N2C(N)=NC(N)=NC2(C)C)cc1,-2%,59% (active),6%,94% (active),inactive,inactive,inactive,inactive
NC(=NCCCCCCCCN=C(N)Nc1ccc(Cl)cc1)Nc1ccc(Cl)cc1,89% (active),10%,-5%,93% (active),inactive,inactive,inactive,inactive
CCN(CCCNc1nc(=S)[nH]c2cc(OC)c(OC)cc12)c1ccccc1,23%,14%,-2%,100% (active),inactive,inactive,inactive,inactive
Cc1cccc2[nH]c(-c3ccc(-c4cccc(NC(=O)C(C)CN(C)C)c4)cc3)nc12 (stereo unspecified),61% (active),20%,1%,99% (active),inactive,inactive,inactive,inactive
O=C(Nc1ccc(S(=O)(=O)N2CCCCC2)cc1)c1cc(-c2ccccc2O)n[nH]1,81% (active),13%,-2%,94% (active),inactive,inactive,inactive,inactive
COc1ccc(NC(=O)Nc2ccc(Nc3nc(C)cc(N(C)C)n3)cc2)cc1,99% (active),11%,-3%,102% (active),inactive,inactive,inactive,inactive
c1cc(CNCCc2ccncc2)cc(-c2csc(-c3nc4ccccc4[nH]3)c2)c1,99% (active),16%,-8%,100% (active),inactive,inactive,inactive,inactive
CN1CCc2cc(CN3C[C@]4(C)C[C@H]3CC(C)(C)C4)c(O)cc2C(c2ccccc2)C1 (stereo partly specified),88% (active),-4%,-3%,98% (active),inactive,inactive,inactive,inactive
CCn1ncc2c(NC3CCOCC3)c(CNC(=O)c3ccnn3C)c(C)nc21,98% (active),-11%,-2%,98% (active),inactive,inactive,inactive,inactive
O=C(Nc1ccc(-c2cccc(CN3CCC(O)CC3)c2)cc1)c1cccc(Cl)c1,14%,50% (active),3%,94% (active),inactive,inactive,inactive,inactive
Nc1c2ccccc2nc2cc([N+](=O)[O-])ccc12,26%,92% (active),-1%,98% (active),inactive,inactive,inactive,inactive
CC(C)NCc1cccc(-c2ccc(-c3nc4ccccc4[nH]3)cc2)c1,66% (active),4%,-2%,101% (active),inactive,inactive,inactive,inactive
O=C(Nc1cc(C(F)(F)F)cc(C(F)(F)F)c1)N1CCC(CCN2CCC(c3c[nH]c4ccccc34)CC2)CC1,16%,17%,6%,91% (active),inactive,inactive,inactive,inactive
COc1cc2nc(N3CCC(CNC(=O)c4ccc(-c5ccc(C(=O)N(C)C)cc5C)cc4)CC3)nc(N3CCN(C)CC3)c2cc1OC,84% (active),26%,-10%,88% (active),inactive,inactive,inactive,inactive
O=S(=O)(c1cccc(F)c1)c1ccc(Nc2ncnc3cc(Br)sc23)cc1Cl,11%,20%,-2%,86% (active),inactive,inactive,inactive,inactive
